# Measurements: ChEMBL document CHEMBL4513216, “Probing the Open Global Health Chemical Diversity Library for Multistage-Active Starting Points for Next-Generation Antimalarials” (ACS Infect Dis, 2020)
# The whole screen tested about 69,000 compounds, of which about 8,600 (12%) showed an effect of 50% or more. This is one part of a sample in which strong results are shown more often than they occur.
# Tested on: Plasmodium berghei
# Assay: Screen against P. berghei liver stage (PbLuc), transformed with Luciferase, at 10uM
# Type: functional, HepG2
# Details: tested at 10 uM
row,Compound,INHIBITION [%]
1,CCN(CC)Cc1ccc(C(=O)N2CCCCC2Cn2cccn2)o1 (stereo not drawn),19.5
2,NCC1CCCCN1Cc1cc(O)c2cccc(F)c2n1 (stereo not drawn),44.7
3,Cn1ccnc1C1(O)CCN(C(=O)CCc2ccccc2)CC1,27.465
4,CCCc1ccc(CN2CCC3(CCC(=O)N(C(C)C(=O)O)C3)CC2)o1 (stereo not drawn),1.74
5,Cc1cc(CN(CC(N)=O)CC(C)C)on1,43.2
6,Cc1nnc([C@H]2C[C@@H]3CCN(Cc4cc(C)on4)C[C@H]3O2)[nH]1,35.8
7,Cc1cc(N(C)C)nc(C2(C)CCCN2C(=O)c2ccccc2)n1 (stereo not drawn),15.9
8,CC(=O)N(C)Cc1ccccc1NC(=O)c1cnn(C)c1C,-18.7
9,C=Cn1ncc(CN2C[C@@H]3C[C@@H](O)CN3C[C@H]2Cc2ccccc2)c1C,13
10,Cc1nn(C)cc1C(C)Nc1ncc(C(N)=O)cc1Cl (stereo not drawn),71.1
11,O=C(c1ccsc1)N1C[C@@H]2CCN(C(=O)c3cscn3)[C@@H]2C1,27.5
12,CCSCc1ccnc(NC(=O)C2CCCO2)c1 (stereo not drawn),-4.26
13,CC(=O)NCCN1CCC(c2cccs2)CC1,-19.4
14,O=C1N(Cc2ccncc2)CCC12CCCN(c1ncc(F)cn1)C2 (stereo not drawn),39.5
15,CC(C)c1cc(C(=O)NCCc2nc(-c3ccncc3)n[nH]2)[nH]n1,5.7
16,CC(C)C(CCO)NC(=O)Nc1ccc(-c2csnn2)cc1 (stereo not drawn),-6.39
17,CC(O)CNc1nc(-c2cccnc2)nc2c1CCC2 (stereo not drawn),-43
18,CC(O)(CNS(=O)(=O)Cc1ccon1)c1ccsc1 (stereo not drawn),1.98
19,Cc1cccc(CN2CCN(c3ncnc4[nH]ccc34)CC2CCO)n1 (stereo not drawn),58.1
20,O=C(Cn1c(-c2ccco2)cc2cccnc21)N1CCCC1,-16.8
21,COCC1CN(c2ccncn2)Cc2cnn(CC3CCCC3)c21 (stereo not drawn),19.5
22,COCc1nc(CN2CCOC(CN(C)c3cccnn3)C2)cs1 (stereo not drawn),-8.11
23,O=C1CN(C(=O)CCn2c(C(F)(F)F)cc3cccnc32)CCN1,25.6
24,O=C(Cn1cnc2sccc2c1=O)NCCc1nnc2ccccn12,46.4
25,O=C(NCCc1coc(-c2ccc(F)cc2)n1)NC1CC1,0.914

row,Compound,INHIBITION [%]
1,CN1CCOC(c2cncc(CCC(N)=O)n2)C1 (stereo not drawn),-0.232
2,O=C(NCc1ccc(CN2CCCC2)cc1)NC1(CO)CCCC1,62.8
3,COc1ccccc1C(=O)NC(C)CC(=O)O (stereo not drawn),51.3
4,CCOCC1c2c(ncn2C)CCN1C(=O)c1ccoc1 (stereo not drawn),-3.17
5,CC(C)(C)c1ncc(CNc2ccccc2SCCC(N)=O)s1,83.4
6,COCCCNC(=O)Cc1cc(-c2ccccc2)on1,-34.3
7,CN(C)CCO[C@H]1CN(Cc2ccco2)[C@@H]2COC[C@H]12,30.3
8,CS(=O)(=O)NCc1cncc2c1CCN(C(=O)c1ccccn1)C2,16.4
9,CN1CCN(C(=O)c2cnc3c(cnn3C3CCCC3)c2)CC1,24.8
10,CNC(=O)C1(C)CCCN1Cc1cnn(C)c1C (stereo not drawn),37.8
11,CN(C)c1ncccc1CNS(=O)(=O)c1cc(F)cc(F)c1,-10.1
12,NCC(=O)N1CCCC1c1ccc(C(=O)NCc2ccoc2)s1 (stereo not drawn),64.5
13,CO[C@H]1CN(C(=O)OC(C)(C)C)CC1NCc1cc[nH]c1 (stereo partly drawn),38.7
14,Cc1cc(C(=O)N2CCCC2c2nc(C)cc(O)n2)on1 (stereo not drawn),44.8
15,CCc1nnc2n1CCN(C(=O)c1cnn(C)c1C1CC1)C2,53.9
16,CCc1noc(CN2CCCN(Cc3cccs3)CC2)n1,-47.6
17,CCOC(=O)C1CCN(C(=O)CN2CCCC2c2ccccc2C)CC1 (stereo not drawn),70.1
18,c1ccc(-c2nnc(CN3C[C@H]4CC[C@@H](C3)N(CC3CCC3)C4)o2)cc1,46.6
19,COCCC(Cc1cccc(Br)c1)C(=O)O (stereo not drawn),9
20,c1cn(-c2ccc(N3CCC(NC4CC4)CC3)cc2)cn1,56.2
21,O=C(NC1CC1)N1CC[C@@H](O)[C@@H]1Cc1ccccc1,-23.3
22,CN(C)S(=O)(=O)N1CCOC(c2cccc(-c3cncnc3)n2)C1 (stereo not drawn),13
23,OC1(CNCCSc2ccccn2)CCCNC1 (stereo not drawn),38.3
24,COc1ccc(CN(C)C2CCN(S(C)(=O)=O)CC2)c2cccnc12,30.5
25,CCC(C)c1cc(C(=O)N(CC(=O)NC)c2cccc(F)c2)on1 (stereo not drawn),3.04

row,Compound,INHIBITION [%]
1,CC(=O)N1CCCC2(CCC(=O)N2Cc2cccnc2)C1 (stereo not drawn),6.27
2,CN1CCN([C@@H]2CCN(C3CCOC3)[C@H]2Cc2cnn(C)c2)CC1 (stereo partly drawn),24.9
3,CC(C)NC(=O)C[C@@H]1CCNC[C@@H]1Cc1cc(-c2ccccc2)on1,59.8
4,Cc1cccc(CN2CCC3(CC(C(=O)NCC(C)C)=NO3)C2)c1 (stereo not drawn),76.2
5,COc1ccc(C(C(=O)O)N2CCCN(C3CCCCC3)CC2)cn1 (stereo not drawn),32.7
6,CC(C(=O)NC1CCN(C)CC1)n1nc(C(F)(F)F)c(Cl)c1C1CC1 (stereo not drawn),82.4
7,CC(=O)N1CCC2(CCN(Cc3ccccn3)C2=O)C1 (stereo not drawn),-20.1
8,CCCN1CCCCC1C(=O)Nc1ccc(-c2nnc[nH]2)cc1 (stereo not drawn),-28.6
9,O=C(N1CCOCC1)N1CCN(c2ccnc3ccsc23)CC1,5.76
10,CCc1ccc(CN2CCC3(CC(C(=O)NCC(C)C)=NO3)C2)o1 (stereo not drawn),32.5
11,O=C(N[C@@H]1CCN(c2nccc3ccccc23)C[C@H]1O)c1cnccn1,5.78
12,CCN(CC)S(=O)(=O)NCC1Cc2ccccc2O1 (stereo not drawn),7.65
13,c1nc(N2CCOCC2)sc1-c1cncn1CCCN1CCCCC1,8.32
14,CC(=O)NC1Cc2ccc(S(=O)(=O)NCCNc3ccccn3)cc2C1 (stereo not drawn),-18.8
15,CC1CCCCN1C(=O)CCc1nnc(-c2ccccc2)o1 (stereo not drawn),51.5
16,COC(=O)CCn1ccc(=O)c2ccccc21,20.9
17,NC(=O)C1CCN(C(=O)c2cc(S(=O)(=O)N3CCCC3)cs2)CC1,56.3
18,Cc1cc(N2CCCN3CCC[C@H]3C2)n2nc(C)c(C)c2n1,48.1
19,Cc1ccc(CN2CCCC23Cc2ccccc2CNC3=O)cc1 (stereo not drawn),52.4
20,CCCN(CC)C(=O)c1cc2c(c3ccccc3n2C)n1C(=O)N(C)C,11.9
21,NC(=O)Cn1cc(NC(=O)N2CCN(c3ccc(F)cc3)CC2)cn1,7.333
22,COc1ccc(NC(=O)CN2CCS(=O)(=O)CC2)cn1,-2.55
23,CN(C(=O)c1ccccc1F)[C@@H]1CC[C@@H](O)[C@@H]1O,34.1
